Shiga inhibitor: A qHTS for Small Molecule Inhibitors of Shiga Toxin. Vero cells, Shiga toxin protein synthesis inhibition reporter. inhibition, % at 38.7 µM. 9.2% of 290,000 active; in the data active means inhibition mostly above about 28%, no sharp cut-off; inactive means mostly below about 43%; further: 0% is about no effect
Pf growth 48h: Primary qHTS for delayed death inhibitors of the malarial parasite plastid, 48 hour incubation; P. falciparum luciferase growth in erythrocytes, 48 h; Potency, µM (series often up to 28.7 µM), for the others: at the top dose activity change, negative = inhibition, most hits filed as inhibitors; 5.9% of 310,000 active; further: potency means the concentration at half of the fitted maximal effect; on the % scale 0 is the no-effect control and ±100 the full control effect
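Firefly luciferase activity from engineered P. falciparum reports growth; inhibitors lower the luminescent signal. Cultures contained 2% hematocrit erythrocytes at 0.1% final parasitemia.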
Pf growth 96h: Primary qHTS for delayed death inhibitors of the malarial parasite plastid, 96 hour incubation. AID 504834, 2011. P. falciparum luciferase reporter growth, 96 h. Potency, µM (highest dose often 28.7 µM), for the others: top-dose activity change, negative = inhibition, usual class: inhibitors. 6.9% of 320,000 active; further: potency means the concentration at half of the fitted maximal effect; on the % scale 0 is the no-effect control and ±100 the full control effect
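96 h incubation, 37 C, 5% CO2, of luciferase-reporter P. falciparum-infected RBCs (2% hematocrit, 0.05% parasitemia final) with test compounds; endpoint luminescence.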
HCMV antiviral: qHTS Assay for inhibitors of the human cytomegalovirus (HCMV). HFF cells, HCMV-luciferase reporter, 72 h; stronger effect = lower value. activity change, negative = inhibition, % at 57.5 µM. 4.5% of 410,000 active; in the data active means activity change below about -60%; inconclusive means no clear call, values can overlap the other calls; inactive means above about -39%; further: on the % scale 0 is the no-effect control and ±100 the full control effect
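Human foreskin fibroblasts infected with luciferase-reporter HCMV at MOI 1 PFU/cell, compounds at two doses. Luciferase measured 72 h post infection; normalized to buffer-only basal and Salinomycin (10uM) controls.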
HCV inhibitor: qHTS Assay for Inhibitors of Hepatitis C Virus (HCV); Potency, µM (titrated, usually from 41.8 µM), for inactives: at the highest dose activity change, negative = inhibition, usual class: inhibitors; 3.4% of 340,000 active; AID 651820, 2012; Huh7.5.1 HCVcc-Cre infection, luciferase reporter, 44 h; further: potency means the concentration at half of the fitted maximal effect; on the % scale 0 is the no-effect control and ±100 the full control effect
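Infectious HCV cell culture screen: compound-treated cells (1,000/well, pre-plated 4 h) are infected with HCVcc-Cre at roughly 0.5 moi and grown 44 h. Infection is quantified by luciferase signal after 15 min substrate incubation at room temperature.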
Cycloheximide cs: Cycloheximide Counterscreen for Small Molecule Inhibitors of Shiga Toxin; cell reporter, cycloheximide protein synthesis inhibition counterscreen; max response, %; 12% of 300,000 active; AID 2314, 2010; in the data active means max response mostly above about 13%, no sharp cut-off; inactive means mostly below about 14%; further: read at 38.3 µM for the half of the compounds with a filed dose; 0% is about no effect
The depositor's hits bear a star; ? = inconclusive; . = no result shown; ! = not confirmed by another sample; [ ] = another dose, or the depositor's remark. Shown are actives, neighbours in structure and some others; about 21% of the full set was active somewhere. Unless noted, the call rests on the fitted dose curve; in most records, active means well fitted inhibition curve with a large enough effect; inconclusive means small, poorly fitted or top-dose-only effect, or another doubt; inactive means no such curve, though single readings can be large or run the other way.

SMILES | Shiga inhibitor | Pf growth 48h | Pf growth 96h | HCMV antiviral | HCV inhibitor | Cycloheximide cs
Cc1ccc(Nc2cc(=O)oc3ccccc23)c(C)c1 | -2 | ? | 0.13µM* | -32 | 9% | 1
Cc1ccc2c(c1)CCCN2C(=O)c1cccs1 | -3 | ? | . | 25 | -27% | -2
CCC1=C(c2cc(OC)c(OC)c(OC)c2)C2(CCCC2)C(=O)O1 | -3 | -25% | ? | 44 | 5% | -2
Cc1cc2c(n1-c1ccc(C(=O)NCC(C)c3ccccc3)cc1)CCCC2 (stereo not drawn) | . | . | . | -61* | . | .
CCOC(=O)Cn1c(S(=O)(=O)Cc2ccc(Cl)cc2)nc(-c2ccccc2)c1-c1ccccc1 | -2 | ? | 10µM* | ? | 35µM* | -1
CCn1ccc(C(=O)N2CCN(c3ncccn3)CC2)n1 | 17 | 5% | 20% | -12 | 25% | -1
COC(=O)c1ccc(NC(=O)Cc2ccccc2)cc1 | 100* | 113% | . | 12 | 5% | 50*
Cc1c(C(=O)N(Cc2cccc(Br)c2)C2CCS(=O)(=O)C2)oc2ccc(F)cc12 (stereo not drawn) | -2 | ? | 13µM* | 28 | ? | 0
Cc1cccc(/C=N/NC(=O)c2ccccc2OCc2cccc(Br)c2)n1 | 12 | 15µM* | ? | 13 | ? | 1
CN(Cc1ccccc1)C(=O)C(=O)c1ccccc1 | . | . | . | -26 | . | .
COc1ccc(NC(=O)CCOc2ccccc2F)cc1S(=O)(=O)N1CCCCC1 | . | . | . | -6 | 13µM* | .
O=C(Nc1ccc(Oc2cccc(C(F)(F)F)c2)nc1)c1ccco1 | 16 | ? | 13µM* | -72* | 10µM* | -1
CCOc1cc(C2c3c(-c4ccccc4O)n[nH]c3C(=O)N2CCc2ccccc2)ccc1O (stereo not drawn) | . | . | . | -24 | . | .
COc1ccc(C2CC(c3ccc(Br)cc3)=NN2C(=S)Nc2ccccc2)cc1 (stereo not drawn) | 43* | -20% | 7%[5.75 µM] | -35 | -7% | 21*
Cc1c(C(=O)N/N=C/c2ccc(-c3ccccc3[N+](=O)[O-])o2)sc(N)c1C#N | -6 | 26% | ? | ? | -12% | 18*
O=C(CCCc1ccccc1)Nc1ccccn1 | 74* | 28% | 85% | ? | -5% | 19*
CN(C)c1nc(N)nc(Nc2ccccc2C#N)n1 | 9 | -5% | 13µM* | -6 | -8% | -1
Cc1ccc(C)c(NC(=O)CSc2nnc(-c3n[nH]c4ccccc34)o2)c1 | -2 | -25% | -4% | 19 | 6% | -1
O=C(Cc1ccc(S(=O)(=O)N2CCOCC2)s1)N1CCN(c2cccc(C(F)(F)F)c2)CC1 | -6 | ? | 10µM* | . | 13µM* | -1
Nc1cc(Cl)nc(N/N=C/c2c(O)ccc3ccccc23)n1 | 116* | ? | ? | -71* | ? | 26*
Cc1cc(C)cc(NC(=O)CSc2nc3nc(C)cc(C)n3n2)c1 | . | ? | -7% | 0 | -2% | .
Fc1ccc(/C=N/N2CCN(Cc3ccccc3)CC2)cc1 | 62* | 19% | 9.3µM* | 2 | 1% | 20*
COC(=O)c1c(-c2ccccc2)noc1-c1ccccc1 | . | . | . | 15 | ? | .
CCOC(=O)c1cc2c(=O)n3ccccc3nc2n(C(C)C)c1=NC(=O)c1c(-c2c(F)cccc2Cl)noc1C | -15 | 3.7µM* | ? | -90*! | 2µM* | -1
